Our source for the cytotoxicity call values is the antibiotic and cytotoxicity screens of Wong et al. (2023).

Molecules are shown by their SMILES. Hit rate of the full screen: of about 39,000 compounds, about 1,500 (3.8%) were called active. This excerpt belongs to a sample that is enriched for actives.

The subject of this experiment is HSkMC (human skeletal muscle cells). The experiment can be described thus: cytotoxicity call (relative viability < 0.9). As to conditions: 10 µM.
On to `C[C@H]1CN([C@@H](C)CO)C(=O)c2cc(NC(=O)Cc3ccccc3)ccc2O[C@@H]1CN(C)S(=O)(=O)c1ccccc1`, for which the cytotoxicity call is “inactive”.
`C[C@H]1CN([C@@H](C)CO)C(=O)c2c(c3ccccc3n2C)-c2ccccc2CO[C@@H]1CN(C)C(=O)Nc1cccc(C(F)(F)F)c1`: the cytotoxicity call was “inactive”.
For `COc1ccc(S(=O)(=O)N(C)C[C@H]2Oc3ccc(NS(=O)(=O)c4ccc(F)cc4)cc3CC(=O)N([C@@H](C)CO)C[C@@H]2C)cc1` the value was “inactive”.
For `CC(C)NC(=O)N[C@H]1C=C[C@@H](CC(=O)NCCN2CCCC2)O[C@H]1CO` the value was “inactive”; for `C[C@@H]1CN([C@@H](C)CO)C(=O)c2cccc(NC(=O)c3nc4ccccc4s3)c2O[C@@H]1CN(C)S(C)(=O)=O`, “inactive”; for `C[C@H]1CN([C@@H](C)CO)C(=O)c2cc(C#CCN(C)C)cnc2O[C@@H]1CN(C)C(=O)c1cnccn1`, “inactive”.
As for `C[C@H](CO)N1C[C@H](C)[C@H](CN(C)Cc2ccc(-c3ccccc3)cc2)Oc2ccc(NS(=O)(=O)c3ccc(F)cc3)cc2C1=O`, the cytotoxicity call is “inactive”.
Consider `CC1CCC2(OC1)OC1CC3C4CCC5CC(O)CCC5(C)C4CC(=O)C3(C)C1C2C` (centres undefined), for which the cytotoxicity call was “inactive”.
Under `C[C@@H]1CN([C@H](C)CO)C(=O)Cc2cc(NS(=O)(=O)c3ccc(F)cc3)ccc2O[C@@H]1CN(C)Cc1ccc(-c2ccccc2)cc1` stands “active”.
Under `CCNC(=O)C[C@H]1C=C[C@H](NC(=O)C2CC2)[C@@H](CO)O1` stands “inactive”; under `Cc1ccc(S(=O)(=O)N(C)C[C@H]2OCCCC[C@H](C)Oc3ccc(NC(=O)Nc4ccc(F)cc4)cc3C(=O)N([C@H](C)CO)C[C@@H]2C)cc1`, “inactive”.
With `Cc1noc(C)c1S(=O)(=O)Nc1ccc2c(c1)C(=O)N([C@@H](C)CO)C[C@@H](C)[C@H](CN(C)Cc1ccc(C(F)(F)F)cc1)OCCCC[C@H](C)O2`, the cytotoxicity call was “inactive”.
`CCC1OC(=O)C(C)C(=O)C(C)C(OC2OC(C)CC(N(C)C)C2O)C(C)(OC)CC(C)C(=O)C(C)C2N(CCCCn3cnc(-c4cccnc4)c3)C(=O)OC12C` (centres undefined): the cytotoxicity call was “inactive”.
Turning to `CCCCN(CCCC)CCCOC(=O)c1ccc(N)cc1.O=S(=O)(O)O`, the cytotoxicity call was “inactive”.
For `CCC(=O)OC1(C(=O)CCl)C(C)CC2C3CCC4=CC(=O)C=CC4(C)C3(F)C(O)CC21C` (centres undefined) the value was “inactive”.
Under `COc1ccc(NC(=O)N(C)C[C@@H]2OCCCC[C@@H](C)Oc3ccc(NC(=O)c4ccccc4)cc3C(=O)N([C@@H](C)CO)C[C@H]2C)cc1` stands “inactive”; under `C[C@H](CO)N1C[C@H](C)[C@H](CN(C)S(=O)(=O)c2ccc(F)cc2)Oc2c(NC(=O)Nc3cccc4ccccc34)cccc2C1=O`, “active”.
Under `COc1ccc(COCC23Oc4ccccc4[C@H]([C@H]2CO[Si](C)(C)C(C)(C)C)n2c(c4ccccc4c(-c4ccccc4)c2=O)N3C)cc1` stands “active”; under `C[C@H]1CN([C@@H](C)CO)C(=O)c2cc(NC(=O)Nc3ccccc3)ccc2O[C@H]1CN(C)C(=O)Nc1cccc2ccccc12`, “inactive”; under `CC[N+](C)(CC)Cc1ccccc1`, “inactive”.
Consider `C[C@@H]1CCCCO[C@@H](CN(C)Cc2ccc(C(F)(F)F)cc2)[C@H](C)CN([C@@H](C)CO)C(=O)c2cc(NC(=O)Nc3cccc4ccccc34)ccc2O1`, for which the cytotoxicity call was “inactive”.
Under `COC(=O)C[C@](O)(CCCC(C)(C)O)C(=O)O[C@@H]1C(OC)=C[C@]23CCCN2CCc2cc4c(cc2[C@H]13)OCO4` stands “active”.
For `C[C@H](CO)N1C[C@H](C)[C@@H](CN(C)C(=O)Nc2ccc3c(c2)OCCO3)OCc2cnnn2CCCC1=O` the value was “inactive”.
Under `C[C@@H]1CN([C@@H](C)CO)C(=O)c2cc(NC(=O)Nc3ccc(F)cc3)ccc2O[C@H]1CN(C)S(=O)(=O)c1cn(C)cn1` stands “inactive”; under `CC(C)c1onc(-c2c(Cl)cccc2Cl)c1COc1ccc(C=Cc2cccc(C(=O)O)c2)c(Cl)c1`, “inactive”; under `C[C@@H]1CN([C@@H](C)CO)C(=O)c2cc(NC(=O)Cc3ccccc3)ccc2O[C@@H]1CN(C)C(=O)Nc1ccc(C(F)(F)F)cc1`, “inactive”.
On to `c1ccc([C@@H]2Oc3ccccc3[C@@H]3Oc4ccccc4C[C@@H]23)cc1`, for which the cytotoxicity call is “inactive”.
In the case of `Cc1ccc(S(=O)(=O)N(C)C[C@H]2Oc3ccc(NC(=O)Nc4ccc(C(F)(F)F)cc4)cc3CC(=O)N([C@H](C)CO)C[C@H]2C)cc1`, the cytotoxicity call is “active”.
As to `COc1ccc(CN(C)C[C@@H]2Oc3ccc(NC(=O)Nc4ccc(C(F)(F)F)cc4)cc3C(=O)N([C@@H](C)CO)C[C@H]2C)cc1`, the cytotoxicity call is “active”.
For `O=C(CCCN1CCC(O)(c2ccc(Br)cc2)CC1)c1ccc(F)cc1` the value was “inactive”; for `Nc1ncnc2c1ncn2[C@H]1O[C@@H](CO)[C@H](O)[C@@H]1O`, “inactive”; for `C[C@@H]1CCCCO[C@@H](CN(C)Cc2ccc(Cl)c(Cl)c2)[C@@H](C)CN([C@@H](C)CO)C(=O)c2cc(NS(=O)(=O)c3cn(C)cn3)ccc2O1`, “inactive”.
For `COc1ccc(S(=O)(=O)Nc2ccc3c(c2)CC(=O)N([C@@H](C)CO)C[C@H](C)[C@@H](CN(C)S(=O)(=O)c2ccc(OC)cc2)O3)cc1` the value was “inactive”; for `C[C@H](NC(=O)C[C@H]1C[C@H]2c3cc(NC(=O)Nc4ccc(C(F)(F)F)cc4)ccc3O[C@H]2[C@H](CO)O1)c1ccccc1`, “inactive”; for `Nc1ccccc1S(N)(=O)=O`, “inactive”.
`CC(C)c1c(O)ccc2c1CCC1C(C)(C=O)CCCC21C` (centres undefined): the cytotoxicity call was “inactive”.
Under `COc1ccccc1S(=O)(=O)N(C)C[C@@H]1OCc2cnnn2CCCC(=O)N([C@@H](C)CO)C[C@H]1C` stands “inactive”.
Consider `Cc1ccc(NC(=O)c2ccc(CN3CC[C@H](N(C)C)C3)c(C(F)(F)F)c2)cc1Nc1nccc(-c2cncnc2)n1`, for which the cytotoxicity call is “active”.
For `COc1ccc(S(=O)(=O)N(C)C[C@@H]2Oc3ccc(NC(=O)Nc4cccc(C(F)(F)F)c4)cc3CC(=O)N([C@@H](C)CO)C[C@@H]2C)cc1Cl` the value was “active”; for `C[C@H](CO)N1C[C@H](C)[C@H](CN(C)Cc2ccc(Oc3ccccc3)cc2)Oc2c(NC(=O)c3ccc(-c4nccs4)cc3)cccc2C1=O`, “active”; for `C[C@H]1CCCCO[C@H](CN(C)C(=O)Nc2cccc3ccccc23)[C@@H](C)CN([C@@H](C)CO)C(=O)c2cc(NS(=O)(=O)c3ccc(F)cc3)ccc2O1`, “active”.
As for `O=C(C[C@H]1C[C@@H]2c3cc(NC(=O)Nc4ccc(C(F)(F)F)cc4)ccc3O[C@@H]2[C@H](CO)O1)NCc1cc(F)ccc1F`, the cytotoxicity call is “inactive”.
Under `C[C@H](CO)N1C[C@H](C)[C@H](CN(C)Cc2ccc(C(F)(F)F)cc2)OCCCC[C@H](C)Oc2ccc(NC(=O)Nc3ccc(C(F)(F)F)cc3)cc2C1=O` stands “inactive”; under `COc1cccc(S(=O)(=O)N2C[C@H](O)COC[C@@H]3O[C@H](CC(=O)N4CCOCC4)CC[C@H]32)c1`, “inactive”.
